Data published in PubChem BioAssay AID1274 (Emory University Molecular Libraries Screening Center, 2008).
About 1,100 (0.5%) of roughly 220,000 compounds were called active. Many of the other results were omitted from the sample, so actives are more common in it than they were. Unmarked numbers belong to inactive results.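 How the source made its calls: active means inhibition above about 30% (limit read from the data); inactive means the rest.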

Target: Neutrophil cytosol factor 1 (Homo sapiens) (UniProt P14598)
Test: blockers of p47phox binding to p22phox – biochemical, uHTS, NADPH oxidase regulatory subunit, primary screen (AID 1274);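 further: 0% = p47phox with labelled peptide and 100% = labelled peptide alone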
Details: p47phox/p22phox peptide binding, fluorescence polarization, 2 h; at 24.7 µM; hits give high values

Sequence of Neutrophil cytosol factor 1 (Homo sapiens) (P14598 whole entry, looked up): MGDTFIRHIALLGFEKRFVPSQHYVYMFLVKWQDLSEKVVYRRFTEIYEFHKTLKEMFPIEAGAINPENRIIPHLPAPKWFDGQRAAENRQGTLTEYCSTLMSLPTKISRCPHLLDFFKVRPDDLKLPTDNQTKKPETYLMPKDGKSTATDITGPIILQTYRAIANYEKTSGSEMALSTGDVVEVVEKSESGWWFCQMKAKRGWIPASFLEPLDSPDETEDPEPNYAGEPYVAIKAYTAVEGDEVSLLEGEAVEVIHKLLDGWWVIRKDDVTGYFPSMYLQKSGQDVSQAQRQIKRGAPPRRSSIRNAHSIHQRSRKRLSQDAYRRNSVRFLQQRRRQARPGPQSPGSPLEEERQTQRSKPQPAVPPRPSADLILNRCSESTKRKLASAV

Compared with O=C(Cc1ccccc1[N+](=O)[O-])N1CCN(Cc2ccc3c(c2)OCO3)CC1, COc1ccccc1CN1CCN(C(=O)Cc2ccccc2)CC1 is higher in inhibition: -1.92% for the first, 3.15% for the second.

Going from COCc1cc(OC(=O)N(C)C)nc(-c2ccc(C)c(Cl)c2)n1 to COC(=O)N(c1ccc(OC)cc1)P1(=S)OCCC(C)O1 (stereo not given), the inhibition rises from -3.02% to 2.14%.

For O=C(COc1ccc2ccccc2c1)N1CCN(Cc2ccncc2)CC1, the inhibition was 38.1% (active).
